Bioassay records from PubChem BioAssay.
AmpC detergent = AmpC beta-lactamase inhibition with detergent present; AmpC hydrolysis of nitrocefin, absorbance 480 nm, 0.01% Triton; Potency, µM (highest dose often 114 µM), usual class: inhibitors; 370,000 compounds, 0.041% hits; also: nearly all actives have a fitted effect of over 25% in size
Target sequence (P00811 whole entry, looked up): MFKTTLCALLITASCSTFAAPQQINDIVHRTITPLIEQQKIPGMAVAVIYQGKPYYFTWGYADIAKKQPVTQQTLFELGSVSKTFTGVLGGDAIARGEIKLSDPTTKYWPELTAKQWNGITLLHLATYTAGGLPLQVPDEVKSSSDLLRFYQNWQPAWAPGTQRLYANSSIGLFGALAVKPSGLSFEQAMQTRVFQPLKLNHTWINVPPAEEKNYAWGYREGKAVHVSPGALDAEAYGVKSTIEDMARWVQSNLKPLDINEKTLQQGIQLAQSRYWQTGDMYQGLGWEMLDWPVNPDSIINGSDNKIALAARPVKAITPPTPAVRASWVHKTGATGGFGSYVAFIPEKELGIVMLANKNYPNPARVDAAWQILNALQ
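AmpC (5.3 nM in the dispensed reagent) in 20 mM phosphate pH 7.0 with 0.01% (detergent screen) or 0.0001% Triton X-100 was preincubated with compounds for 15 min at room temperature. Nitrocefin was then added from an 800 uM solution, and hydrolysis was followed at 480 nm.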
Pf growth 48h = P. falciparum growth inhibition at 48 hours (one generation); P. falciparum luciferase growth in erythrocytes, 48 h; Potency, µM (top dose mostly 28.7 µM), actives largely listed as inhibitors; 310,000 compounds, 5.9% hits
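Here the parasites carry a stable luciferase gene and grow inside erythrocytes in Albumax-based RPMI medium with compound for one erythrocytic cycle. Activity is scored as loss of luminescent signal.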
AmpC inh no detg = inhibitors of E. coli AmpC beta-lactamase without detergent | P00811 | AmpC nitrocefin hydrolysis, absorbance 480 nm, 0.0001% Triton | Potency, µM (doses to about 57.1 µM), actives largely listed as inhibitors | 330,000 compounds, 0.52% hits; also: nearly all actives have a fitted effect of over 20% in size
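AmpC (5.3 nM in the dispensed reagent) in 20 mM phosphate pH 7.0 with 0.01% (detergent screen) or 0.0001% Triton X-100 was preincubated with compounds for 15 min at room temperature. Nitrocefin was then added from an 800 uM solution, and hydrolysis was followed at 480 nm.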
AMA1-RON2 inh = inhibitors of Plasmodium falciparum AMA1-RON2 interaction | AlphaScreen AMA1-biotinylated RON2 peptide binding | Potency, µM (series often up to 58.2 µM), actives largely listed as inhibitors | 360,000 compounds, 0.2% hits; also: nearly all actives have a fitted effect of over 45% in size
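AMA1 (3D7) with his tag at 25 nM final met compounds first, then biotinylated RON2 peptide at 25 nM; detection used donor plus acceptor beads, 10 µg/mL apiece, read by AlphaScreen after 30 min at room temperature.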
Pf growth 96h = P. falciparum growth inhibition at 96 hour, primary screen for plastid delayed-death inhibitors; Potency, µM (highest dose often 28.7 µM), hits mostly inhibitors; P. falciparum luciferase reporter growth, 96 h; 320,000 compounds, 6.9% hits; AID 504834
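Two-generation exposure (96 h) targets delayed-death phenotype. Reporter parasites carrying integrated firefly luciferase, in red cells at 2% hematocrit and 0.05% parasitemia final, kept at 37 C, 5% CO2; luminescence loss indicates inhibition.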
HCV inhibitor = inhibitors of hepatitis C virus infection; Huh7.5.1 HCVcc-Cre infection, luciferase reporter, 44 h; Potency, µM (doses to about 41.8 µM), most hits filed as inhibitors; 340,000 compounds, 3.4% hits; AID 651820
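Reporter virus HCVcc-Cre (~0.5 moi) infects cells exposed to compound; seeding density 1,000 cells/well with 4 h settling beforehand. Luminescence, 15 sec read, taken 44 h post-infection following a 15 min RT substrate incubation.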
Numbers stand for hits; 0 = inactive; ? = inconclusive; - = no result shown; [ ] = dose if it differs, or a comment. Shown are actives, neighbours in structure and some others; about 11% of the full set was active somewhere. Calls follow the shape of the dose curve; as a rule, active = well fitted curve in the direction sought with a large enough effect; inconclusive = small, poorly fitted or top-dose-only effect, or another doubt; inactive = no such curve, though single readings can be large; an effect the other way counts as inactive or inconclusive.

SMILES	AmpC detergent	Pf growth 48h	AmpC inh no detg	AMA1-RON2 inh	Pf growth 96h	HCV inhibitor
C=C1C(=O)O[C@H]2C[C@H]1[C@@H](OC(C)=O)C/C(C)=C/CC/C(C)=C\CC[C@]2(C)O	-	-	-	0	-	10µM
Cc1ccc(-n2c3c(cc(C(=O)NCc4ccco4)c2=O)C(=O)CC(C)(C)C3)cc1	0	?	0	0	0.47µM	0
COCCNC(=S)N1CCN(c2nc(-c3ccc(Cl)cc3)cs2)CC1	0	0	0	0	?	13µM
CCCCCNCc1cccn1C	0	0	0	0	-	0
OC(CNCc1ccccc1)Cn1ccc2ccccc21 (stereo unspecified)	0	9.28µM	17.8µM	0	?	11.2µM
Cc1csc2ncnc(NNC(=O)c3ccc(Cl)cc3)c12	0	0	0	0	?	7.9µM
CCOc1ccc(-n2c(SC(C)C)nc3c(c2=O)SCC3)cc1	0	8.3µM	0	0	0	0
Cc1ccccc1-n1c(O)c(/C=C2/C(c3ccccc3)=Nc3ccccc32)c(=O)[nH]c1=O	0	12µM	0	0	0	?
O=C(CNC(=O)c1ccc(Cl)cc1)OCc1cc(=O)n2ccsc2n1	0	-	-	-	-	-
O=C(Nc1ccc2nc(-c3ccco3)c(-c3ccco3)nc2c1)N1CCCCCC1	0	?	0	12µM	0	2.8µM
CCOC(=O)c1cccc(NC(=O)[C@H](CSCc2ccccc2)N2Cc3ccccc3C2=O)c1	0	-	-	-	-	-
CCOc1ccc2c(c1)OC1(CCC(C)C1)CC2=O (stereo unspecified)	-	-	-	0	-	0
COc1ccc(NCc2cc3cc4c(cc3n(CC(=O)Nc3ccc(F)cc3F)c2=O)OCO4)cc1	0	-	-	-	-	-
COc1cccc(CN2C(=O)N(c3ccc(C)cc3)C(=O)C2CC(=O)Nc2cc(OC)cc(OC)c2)c1 (stereo unspecified)	0	-	-	-	-	-
Cc1nc2ncnn2c(N2CCN(C(c3ccccc3)c3ccccc3)CC2)c1C	0	?	-	0	0.37µM	?
COc1ccc(-c2nc3ccccc3s2)cc1NC(=O)c1ccc(F)cc1	0	-	-	-	-	-
COc1ccccc1N1CCN(C(c2ccccc2Cl)c2nnnn2C(C)(C)C)CC1 (stereo unspecified)	0	?	-	0	?	0
COc1ccccc1NC(=S)NCCC(c1ccccc1)c1ccccc1	?	0	0	0	?	10µM
CCn1c(CN2CCC(C)CC2)nc2cc(NC(=O)COc3ccc(Cl)c(C)c3)ccc21	0	-	-	-	-	-
CC1CCCCC12NC(=O)N(CC(=O)Nc1sc3c(c1C(N)=O)CCC3)C2=O (stereo unspecified)	0	-	0	0	10µM	0
COc1ccccc1CCNC(=O)C(=O)NCC1OCCCN1S(=O)(=O)c1cc(C)ccc1C (stereo unspecified)	0	?	0	0	?	?
Cn1c(-n2cccc2)c(-c2c(-c3ccc(F)cc3)[nH]c3c2c(=O)n(C)c(=O)n3C)c(=O)n(C)c1=O	0	-	-	-	-	-
Cc1cc(C)c(O)c(-c2n[nH]c3c2C(c2cccc(O)c2)N(Cc2ccco2)C3=O)c1 (stereo unspecified)	0	0	0	0	0	11.2µM
O=C(NCC(c1ccc2c(c1)OCO2)N1CCN(c2ccccc2)CC1)C(=O)Nc1cccc(F)c1 (stereo unspecified)	0	-	-	-	-	-
CCC(C)(C)n1nnnc1C(c1cccnc1)N1CCCc2ccccc21 (stereo unspecified)	?	?	0	0	0	0
SMILES	AmpC detergent	Pf growth 48h	AmpC inh no detg	AMA1-RON2 inh	Pf growth 96h	HCV inhibitor
COc1ccccc1/C=C/c1ccc2cccc(O)c2n1	0	0	0	0	0	?
Cc1ccc(N(C)C(=O)c2cc(S(=O)(=O)N3CCOCC3)cn2C)cc1	0	-	-	-	-	-
COc1ccccc1/C=C(\C#N)c1nc(-c2cc3ccccc3oc2=O)cs1	0	-	-	-	-	-
CSc1nnnn1-c1ccc(Cl)cc1	0	0	0	0	?	0
COc1ccc(-n2nc3c(N4CCC(C(=O)NCc5cccc(C)c5)CC4)nnc(C)c3c2C)cc1	0	?	0	0	?	?
Cc1cc(NC(=O)Cn2c(=O)n(Cc3ccccc3)c(=O)c3ccccc32)no1	?	9.3µM	0	0	0	0
COc1cc(C(=O)NC(c2ccc(Cl)cc2)c2cc(Cl)c3cccnc3c2O)cc(OC)c1OC (stereo unspecified)	0	-	-	-	-	-
O=C(c1ccco1)N1CCN(c2nc(C(F)(F)F)nc3c2nnn3Cc2ccccc2)CC1	?	9.3µM	0	0	-	4µM
Cc1cc(OCC(=O)Nc2ccc(C(=O)OC3CCCCC3)cc2)ccc1Cl	0	-	-	-	-	-
O=C(Nc1ccc(-c2nc3ccccc3o2)cc1)c1cc(-n2cnnc2)ccc1Cl	0	11.7µM	0	0	14.7µM	?
O=c1[nH]c(-c2cccnc2)nc2sc(-c3ccccc3)cc12	0	0	0	0	0	0
Cc1cc(C)c(OCC(=O)N(Cc2ccc(N(C)C)cc2)Cc2ccco2)c(C)c1	0	-	-	-	-	-
COc1ccc(OC(=O)c2nc(SCc3ccccc3C)ncc2Cl)cc1	0	-	-	-	-	-
CCOC(=O)c1sc(NC(=O)CC)nc1C	0	0	0	0	0	0
Cc1cccc(NC(=S)NC2CCSc3ccccc32)c1 (stereo unspecified)	0	11.7µM	0	0	?	?
S=C(NCC1CCCO1)N1CCN(c2nc(-c3ccccc3)cs2)CC1 (stereo unspecified)	0	?	0	0	0	10µM
CN(C)Cc1cc(CN(C)C)c(O)c(CCc2ccccc2)n1	?	-	0	0	0	0
CC(=O)Nc1ccc(NC(=O)c2ccc3c(c2)N(Cc2cccc(Cl)c2)C(=O)c2ccccc2S3=O)cc1 (stereo unspecified)	0	-	-	-	-	-
CSc1nc2nccc(-c3ccc(-c4ccccc4)cc3)n2n1	0	-	0	0	10µM	0
O=C(Nc1nc(-c2ccco2)c(-c2ccco2)s1)c1ccc(F)cc1F	0	0	0	0	0	?
CCCCNC1=CC(=O)C(NCCCC)=CC1=O	-	-	-	?	-	0
CCCN1C/C(=C/c2cccc([N+](=O)[O-])c2)C(=O)/C(=C/c2cccc([N+](=O)[O-])c2)C1	0	15µM	0	0	?	?
Cc1ccc(S(=O)(=O)N(CC(=O)N2CCCC2)C2CCCCC2)cc1	0	?	0	0	12µM	0
COc1ccccc1CNC(=O)c1cnc2sc(N3CCCCC3)nn2c1=O	0	-	-	-	-	-
O=C(N/N=C/c1ccc2c(c1)OCO2)c1cc(-c2ccccc2)nc2ccccc12	0	?	0	0	12µM	0
CC(C)(C)OC(=O)N[C@@H](Cc1ccccc1)c1nnc(S(=O)(=O)Cc2ccccc2)o1	18µM	0	?	-	-	-
Cc1ccc(/C=N/n2c(C)nc3ccccc3c2=O)o1	0	0	0	0	0	0
